Source: PubChem (The Scripps Research Institute Molecular Screening Center)
In the library only some 2.9% were active in any assay of this set; here they are far more common.
PLC-gamma1 inh: PLC-gamma1 (human) inhibition, primary screen | P19174 | purified PLC-gamma1, fluorogenic substrate, fluorescence | inhibition, % at 12.2 µM | actives 0.84% (n = 370,000) | AID 720700; in the data active means inhibition above about 9.5%
ADAM17 inh: inhibitors of human ADAM17 | P78536 | recombinant ADAM17, EDANS/DABCYL FRET peptide cleavage | inhibition, % at 6.95 µM | actives 0.83% (n = 370,000) | AID 720648;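 active means inhibition above the mean of compounds lying between control limits plus 3 SD, set per campaign, cut at about 8.5% in these data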
Target sequence (P78536 215-824 limits assumed): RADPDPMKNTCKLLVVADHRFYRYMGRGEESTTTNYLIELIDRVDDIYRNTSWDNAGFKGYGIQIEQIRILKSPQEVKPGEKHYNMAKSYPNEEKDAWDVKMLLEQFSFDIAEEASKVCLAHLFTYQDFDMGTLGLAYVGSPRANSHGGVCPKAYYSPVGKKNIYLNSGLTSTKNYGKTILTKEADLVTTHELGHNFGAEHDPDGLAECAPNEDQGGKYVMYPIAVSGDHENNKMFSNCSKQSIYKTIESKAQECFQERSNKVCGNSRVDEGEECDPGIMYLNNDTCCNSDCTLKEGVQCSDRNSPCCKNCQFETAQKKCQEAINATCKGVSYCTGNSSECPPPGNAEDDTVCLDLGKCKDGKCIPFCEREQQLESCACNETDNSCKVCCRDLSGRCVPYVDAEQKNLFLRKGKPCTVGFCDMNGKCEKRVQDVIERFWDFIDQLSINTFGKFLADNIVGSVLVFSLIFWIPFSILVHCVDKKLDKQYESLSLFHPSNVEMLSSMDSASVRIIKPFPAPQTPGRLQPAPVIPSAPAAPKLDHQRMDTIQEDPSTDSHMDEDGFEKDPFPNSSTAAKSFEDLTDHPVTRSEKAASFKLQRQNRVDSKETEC
ADAM10 inh: inhibits human ADAM10 | actives 0.62% (n = 370,000) | recombinant ADAM10, EDANS/DABCYL FRET peptide cleavage, 3 h | inhibition, % at 7 µM | O14672;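 active means inhibition above a per-campaign cutoff equal to the mean of compounds falling between control-based bounds plus 3 SD, cut at about 20% in these data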
KLK7 zymogen act: activates the human kallikrein-7 zymogen. P49862. purified proKLK7, EDANS-DABCYL substrate fluorescence; 100% is mature enzyme control, 0% vehicle. activation, % at 7 µM. actives 0.9% (n = 370,000);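 active means activation above the mean of all tested compounds plus 3 SD, computed per campaign excluding outliers beyond control limits, cut at about 13% in these data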
PLC-beta3 inh: blocks human PLC-beta3 enzyme activity; Purified PLC-beta3, fluorogenic substrate, fluorescence; inhibition, % at 12.2 µM; actives 0.18% (n = 370,000); in the data active means inhibition above about 11%
ADAM10 confirm: confirmation of inhibitors of human ADAM10. shares compounds with ADAM10 inh. ADAM10 QFRET peptide cleavage, EDANS fluorescence. inhibition, % at 6.95 µM. actives 1% (n = 2,100). AID 743208;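 active means inhibition above about 20% chosen separately for each screening run, limit read from the data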
ADAM17 counter: inhibits human ADAM17 in ADAM10 exosite counter-screen | AID 743214 | shares compounds with ADAM10 inh | ADAM17 QFRET peptide cleavage, EDANS fluorescence | inhibition, % at 6.95 µM | actives 0.5% (n = 2,100);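 active means mean triplicate inhibition above the solvent-only control wells' mean plus 3 SD, cut at about 12% in these data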
Large screens that a line does not name were inactive (follow-up assays come after a bar, where shown).

Cc1ccc(C)c(OCc2cc(C(=O)NC(c3ccccn3)C(F)(F)F)no2)c1 (stereo not drawn)	ADAM10 inh 21 | ADAM10 confirm inactive | ADAM17 counter inactive
O=c1[nH]c(C2CCN(S(=O)(=O)/C=C/c3ccccc3)CC2)nc2c1nnn2Cc1ccc(F)cc1	ADAM10 inh 29 | ADAM10 confirm inactive | ADAM17 counter inactive
Oc1cccc(/C=N/N(Cc2ccccc2)c2ccccc2)c1	ADAM10 inh 22 | ADAM10 confirm inactive | ADAM17 counter inactive
Cc1cc(C)nc(/N=C(\NC(=O)C(C)(C)C)Nc2ccccc2)n1	none
O=C(NCCOc1ccccc1)c1cccc(S(=O)(=O)N2CCN(Cc3ccccc3)CC2)c1	ADAM10 inh 24 | ADAM10 confirm inactive | ADAM17 counter inactive
Cc1cc(C)c2c(=O)n3c(nc2c1)C(Cc1ccc(O)cc1)NC(=O)c1cc2ccccc2cc1-3 (stereo not drawn)	ADAM10 inh 22.6 | ADAM10 confirm 20.9 | ADAM17 counter inactive
COc1ccc(OCCC(=O)OCC(=O)Nc2cccc(S(=O)(=O)N3CCCCC3)c2)cc1	none
O=C(CCN1CCN(c2ccccc2)CC1)NNC(=O)c1cccc2ccccc12	none
Cc1ccc(-c2cc(-c3ccccc3[N+](=O)[O-])[nH]n2)c(O)c1	none
Oc1cccc(N2CCN(c3cccc(O)c3)CC2)c1	none
COc1ccc(CCn2c(=N)c(C(=O)NCCN3CCOCC3)cc3c(=O)n4cccc(C)c4nc32)cc1OC	none
CCOC(=O)[C@H]1[C@H]2COc3ccc(Cl)cc3[C@@H]2N2C(=O)c3cc(Br)ccc3NC(=O)[C@@]12C	ADAM10 inh 23 | ADAM10 confirm inactive | ADAM17 counter inactive
CNc1ccc2c3c(cccc13)C(=O)N(C)C2=O	none
CN1C2=N[C@@H](c3ccccc3)CC(=O)N2/C(=C\c2ccccc2)[C@H]1c1ccccc1	none (no result: KLK7 zymogen act)
Cc1ccc(C)c2nc3sc(C(=O)N4CCOCC4)c(N)c3cc12	none
O=C(NN1C(=O)C2C(c3ccccc3)C=CC(c3ccccc3)C2C1=O)c1cccc(Br)c1 (stereo not drawn)	ADAM10 inh 20.8 | ADAM10 confirm inactive | ADAM17 counter inactive
COCC(C)NS(=O)(=O)c1ccc(C(=O)NC(Cc2ccccc2)c2ccccc2)cc1 (stereo not drawn)	none
OC(c1ccccc1)(c1nc(-c2ccc(Cl)cc2)cs1)C(F)(F)F (stereo not drawn)	ADAM10 inh 23 | ADAM10 confirm inactive | ADAM17 counter inactive
O=C1C(=O)N(O)C2CCCCC2N1O (stereo not drawn)	none
Cc1cccc(NC(=O)c2nc[nH]c2C(=O)N[C@H](C)c2ccccc2)c1	ADAM10 inh 23 | ADAM10 confirm inactive | ADAM17 counter inactive
O=C(NN=Cc1ccc(-c2ccccc2)cc1)c1cc(-c2ccc(Cl)cc2)n[nH]1	none
CCCCN(C(=O)c1ccccc1Br)C(c1ccc(OC)cc1)c1nc2ccccc2[nH]1 (stereo not drawn)	ADAM10 inh 21 | ADAM10 confirm inactive | ADAM17 counter inactive
COc1ccc(CNC(=O)c2cccc(S(=O)(=O)N3CCN(c4ccc(F)cc4)CC3)c2)cc1	ADAM10 inh 22 | ADAM10 confirm inactive | ADAM17 counter inactive
O=C(NCc1ccc2c(c1)OCO2)c1ccc(CSCc2ccccc2Cl)o1	ADAM10 inh 23 | ADAM10 confirm inactive | ADAM17 counter inactive
Cc1nn(C)cc1/C=N/NC(=S)Nc1ccc(Cl)cc1Cl	none
CCOC(=O)c1ccc(NC(=O)Cn2c(C)nc3c(sc(=S)n3CC)c2=O)cc1	none
O=C(CS(=O)(=O)c1ccccc1)Nc1nccs1	none
O=C(NNC(=O)c1cc(-c2ccc(Cl)cc2)nc2ccccc12)c1csc(N2CCOCC2)n1	ADAM10 inh 28.7 | ADAM10 confirm inactive | ADAM17 counter inactive
CCOC(=O)c1c(C)[nH]c(C)c1S(=O)(=O)NCCN1CCN(c2cc(Cl)ccc2C)CC1	ADAM17 inh 12.0, ADAM10 inh 24.2 | ADAM10 confirm inactive | ADAM17 counter inactive
CCN(c1ccccc1)S(=O)(=O)c1ccc(Cl)c(NC(=O)CSc2ncn[nH]2)c1	ADAM10 inh 22.7 | ADAM10 confirm inactive | ADAM17 counter inactive
